# Measurements: PubChem BioAssay
# The source made the active and inactive calls. Unless noted, no rule for the calls is given here.
# What was measured:
# [1] = system: Wnt5a (protein binding on small-molecule microarray); test: small molecules binding Wnt5a protein – biophysical, small-molecule microarray, 635/667 nm fluorescence, primary screen (AID 1142); conditions: 635 nm fluorescence, higher = more signal;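 also: fluorescence read at 667 nm with signal to noise per printed feature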
# [2] = ATP-based viability of Huh7 replicon cells – cell-based, CellTiter-Glo luminescence, basal, 48 h, cytotoxicity control for HCV replication inhibitor project, primary screen (AID 1143); conditions: higher = more signal, called active from +8 up or from −8 down;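 also: Huh7 hepatoma cells carrying a hepatitis C replication reporter with no stimulus; test concentration not given here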
# [3] = Pseudomonas biofilm growth suppression – PAO1 strain, BacTiter-Glo luminescence, LB-PBS, primary screen (AID 1144); conditions: P. aeruginosa PAO1 biofilm, 12 h, higher = more signal
# [4] = basal CRE-LacZ reporter activity in PC12 – cell-based, unstimulated, primary screen (AID 1145); conditions: no forskolin, luminescence, 4.5 h, higher = more signal, called active from +8 up or from −8 down
# [5] = forskolin-driven CRE-LacZ activity in PC12 – cell-based, CRE-LacZ reporter, forskolin-stimulated, primary screen (AID 1146); conditions: luminescence, 4.5 h, higher = more signal, called active from +8 up or from −8 down;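 also: PC12 cells with 6xCRE LacZ reporter stimulated by forskolin 10 µM; beta-galactosidase reporter signal reflecting CREB driven transcription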
# [6] = target: Streptavidin (Streptomyces avidinii) (UniProt P22629); test: compounds binding control protein streptavidin – biophysical, small-molecule microarray, 635/667 nm fluorescence, artefact control for SMM compound annotation, primary screen (AID 1147); conditions: higher = more signal;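 also: signal reflects streptavidin binding to arrayed compounds as a control protein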
# [7] = probe aInhba binding on compound microarray – biochemical, small-molecule microarray, 635/667 nm fluorescence, primary screen (AID 1148); conditions: higher = more signal;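 also: score merges 667nm spot fluorescence with signal-to-noise for antibody binding to printed compounds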
# Torsin-1A (Homo sapiens) [8] = target: Torsin-1A (Homo sapiens) (UniProt O14656); test: TOR1A wild-type binding on microarray – cell lysate, small-molecule microarray, lysate, 635/667 nm, primary screen (AID 1149); conditions: COS7 hTOR1A-WT lysate, 635 nm fluorescence, higher = more signal
# Torsin-1A (Homo sapiens) [9] = target: Torsin-1A (Homo sapiens) (UniProt O14656); test: torsin A mutant lysate binding on microarrays – cell lysate, small-molecule microarray, COS7 lysate, 635/667 nm fluorescence, primary screen (AID 1150); conditions: COS7 hTOR1A mutant lysate, 635 nm fluorescence, higher = more signal;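 also: score pools 667 nm emission and signal to noise measuring lysate protein binding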
# [10] = system: Sonic hedgehog protein (Shh); test: Sonic hedgehog microarray binding compounds – biochemical, small-molecule microarray, 635/667 nm fluorescence, primary screen (AID 1151); conditions: 635 nm fluorescence, higher = more signal;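 also: Shh protein binding to compounds spotted on small-molecule microarray slides; score combines spot fluorescence intensity with signal-to-noise across triplicate slides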
# [11] = optical density shifts of acrAB sulA E. coli – strain DRC41, OD650, 48 h, E. coli filamentation inducer project, primary screen (AID 1152); conditions: higher = more signal, called active from +8 up or from −8 down;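 also: E. coli MC1000 strain DRC41 lacking acrAB efflux pump and sulA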
# [12] = probe aLefty1 binding on compound microarray – biochemical, small-molecule microarray, 635/667 nm fluorescence, primary screen (AID 1153); conditions: higher = more signal;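 also: score merges spot fluorescence with signal-to-noise ratio from the scanned slide images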
# [13] = plasmodial surface anion channel blockers, osmotic lysis – cell-based, P. falciparum Indochina, OD700, 1 h, primary screen (AID 1154); conditions: P. falciparum Indochina infected RBC osmotic lysis, higher = more signal, called active from +8 up or from −8 down
# [14] = plasmodial surface anion channel blockers, osmotic lysis – cell-based, P. falciparum Indochina, OD700, 2 h, primary screen (AID 1155);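 also: lysis reports solute entry through the parasite surface anion channel PSAC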; conditions: P. falciparum Indochina infected erythrocytes, higher = more signal, called active from +8 up or from −8 down
# [15] = changes in parasitized red cell lysis, either direction – P. falciparum Indochina, OD700, 3 h, PSAC antagonist project, primary screen (AID 1156); conditions: P. falciparum-infected erythrocytes, osmotic lysis, higher = more signal, called active from +8 up or from −8 down
# [16] = plasmodial surface anion channel blockers, osmotic lysis – cell-based, P. falciparum Indochina, OD700, 18 h, primary screen (AID 1157); conditions: P. falciparum Indochina infected erythrocytes, osmotic lysis OD700, 18 h; higher = more signal, called active from +8 up or from −8 down
# [17] = S6 kinase pathway phospho-S6 level changes – cell-based, A549, cytoblot, luminescence, serum-stimulated, primary screen (AID 1158); conditions: 5 h, higher = more signal;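 also: serum-stimulated A549 lung adenocarcinoma cells; signal is phosphorylated S6 detected by cytoblot immunostaining with HRP secondary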
# [18] = target: NADPH oxidase 2 (Homo sapiens) (UniProt P04839); test: compounds shifting NOX2 Amplex Red fluorescence – cell-based, HEK293-NOX2, PMA-stimulated, NOX inhibitor project, primary screen (AID 1159); conditions: 45 min, higher = more signal, called active from +8 up or from −8 down; also: test concentration not given here
# [19] = target: NADPH oxidase 4 (Homo sapiens) (UniProt Q9NPH5); test: compounds shifting NOX4 Amplex Red fluorescence – cell-based, HEK293-NOX4, tetracycline-induced, NOX inhibitor project, primary screen (AID 1160); conditions: HEK293-NOX4, Amplex Red H2O2 fluorescence, 45 min; higher = more signal, called active from +8 up or from −8 down
# [20] = target: NADPH oxidase 5 (Homo sapiens) (UniProt Q96PH1); test: compounds shifting NOX5 Amplex Red fluorescence – cell-based, HEK293-NOX5, NOX inhibitor project, primary screen (AID 1161); conditions: HEK293-NOX5, ionomycin, 45 min, higher = more signal
# Sequence of NADPH oxidase 5 (Homo sapiens) (Q96PH1 whole entry, looked up): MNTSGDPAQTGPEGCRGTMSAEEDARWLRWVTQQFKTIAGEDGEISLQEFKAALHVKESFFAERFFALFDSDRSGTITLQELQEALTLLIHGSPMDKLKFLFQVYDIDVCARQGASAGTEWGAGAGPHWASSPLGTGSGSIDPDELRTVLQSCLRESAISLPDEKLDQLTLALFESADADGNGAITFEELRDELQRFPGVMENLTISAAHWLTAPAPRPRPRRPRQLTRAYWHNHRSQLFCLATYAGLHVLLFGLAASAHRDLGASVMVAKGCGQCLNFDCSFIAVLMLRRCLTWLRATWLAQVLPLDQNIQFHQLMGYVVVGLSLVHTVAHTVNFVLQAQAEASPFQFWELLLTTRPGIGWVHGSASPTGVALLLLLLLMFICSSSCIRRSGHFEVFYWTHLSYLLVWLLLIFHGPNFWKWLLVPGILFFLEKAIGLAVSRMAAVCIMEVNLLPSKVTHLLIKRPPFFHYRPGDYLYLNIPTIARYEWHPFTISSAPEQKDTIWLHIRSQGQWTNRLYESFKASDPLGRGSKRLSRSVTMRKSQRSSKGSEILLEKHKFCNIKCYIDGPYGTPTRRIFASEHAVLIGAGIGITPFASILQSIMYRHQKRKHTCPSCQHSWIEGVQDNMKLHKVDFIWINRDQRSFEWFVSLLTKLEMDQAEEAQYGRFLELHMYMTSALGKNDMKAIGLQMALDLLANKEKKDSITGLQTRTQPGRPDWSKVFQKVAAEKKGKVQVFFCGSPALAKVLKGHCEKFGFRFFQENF
# Sequence of NADPH oxidase 4 (Homo sapiens) (Q9NPH5 whole entry, looked up): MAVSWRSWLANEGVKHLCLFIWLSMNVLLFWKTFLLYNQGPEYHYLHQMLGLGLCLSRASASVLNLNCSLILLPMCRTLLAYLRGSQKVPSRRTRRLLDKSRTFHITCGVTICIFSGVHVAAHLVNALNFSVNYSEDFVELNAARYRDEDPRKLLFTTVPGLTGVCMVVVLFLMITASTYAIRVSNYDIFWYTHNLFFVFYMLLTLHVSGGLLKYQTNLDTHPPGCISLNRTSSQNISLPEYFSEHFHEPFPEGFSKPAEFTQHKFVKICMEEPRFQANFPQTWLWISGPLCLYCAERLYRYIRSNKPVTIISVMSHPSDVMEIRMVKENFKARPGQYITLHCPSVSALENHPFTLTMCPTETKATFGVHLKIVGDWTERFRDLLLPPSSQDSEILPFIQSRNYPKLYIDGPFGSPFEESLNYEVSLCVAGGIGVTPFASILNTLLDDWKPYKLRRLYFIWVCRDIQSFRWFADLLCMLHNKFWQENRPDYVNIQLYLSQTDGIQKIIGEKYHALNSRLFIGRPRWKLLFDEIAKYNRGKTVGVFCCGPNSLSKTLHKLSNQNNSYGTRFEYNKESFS
# Sequence of Torsin-1A (Homo sapiens) (O14656 whole entry, looked up): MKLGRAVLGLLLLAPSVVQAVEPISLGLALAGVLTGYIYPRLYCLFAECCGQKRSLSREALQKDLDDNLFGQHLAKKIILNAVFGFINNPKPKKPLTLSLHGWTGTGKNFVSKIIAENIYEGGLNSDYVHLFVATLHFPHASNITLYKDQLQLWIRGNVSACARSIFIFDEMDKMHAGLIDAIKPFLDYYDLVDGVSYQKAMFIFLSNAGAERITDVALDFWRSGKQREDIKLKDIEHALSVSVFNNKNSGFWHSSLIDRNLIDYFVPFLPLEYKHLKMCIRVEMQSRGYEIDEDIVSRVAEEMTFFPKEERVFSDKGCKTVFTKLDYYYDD
# Sequence of Streptavidin (Streptomyces avidinii) (P22629 whole entry, looked up): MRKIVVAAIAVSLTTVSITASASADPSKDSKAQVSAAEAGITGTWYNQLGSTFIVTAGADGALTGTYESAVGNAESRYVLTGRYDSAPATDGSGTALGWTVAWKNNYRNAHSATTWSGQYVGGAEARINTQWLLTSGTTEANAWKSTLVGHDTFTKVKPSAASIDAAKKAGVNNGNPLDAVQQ
# Sequence of NADPH oxidase 2 (Homo sapiens) (P04839 whole entry, looked up): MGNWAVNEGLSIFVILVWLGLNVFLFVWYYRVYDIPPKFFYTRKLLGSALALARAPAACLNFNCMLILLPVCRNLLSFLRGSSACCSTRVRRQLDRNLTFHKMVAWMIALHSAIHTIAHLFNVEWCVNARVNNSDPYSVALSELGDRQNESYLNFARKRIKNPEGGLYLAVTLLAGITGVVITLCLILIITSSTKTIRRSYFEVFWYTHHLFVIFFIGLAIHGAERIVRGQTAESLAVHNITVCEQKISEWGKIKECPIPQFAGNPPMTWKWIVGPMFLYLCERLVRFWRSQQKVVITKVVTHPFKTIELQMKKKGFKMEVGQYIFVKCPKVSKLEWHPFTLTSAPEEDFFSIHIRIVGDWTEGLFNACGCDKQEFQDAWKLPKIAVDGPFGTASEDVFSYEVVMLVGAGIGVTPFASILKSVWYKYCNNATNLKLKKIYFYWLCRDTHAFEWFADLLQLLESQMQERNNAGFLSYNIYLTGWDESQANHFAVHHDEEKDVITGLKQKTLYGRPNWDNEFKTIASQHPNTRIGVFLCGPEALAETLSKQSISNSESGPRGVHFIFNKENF
SMILES,composite z-score [1],z-score [2],z-score [3],z-score [4],z-score [5],composite z-score [6],composite z-score [7],composite z-score (Torsin-1A (Homo sapiens) [8]),composite z-score (Torsin-1A (Homo sapiens) [9]),composite z-score [10],z-score [11],composite z-score [12],z-score [13],z-score [14],z-score [15],z-score [16],z-score [17],z-score [18],z-score [19],z-score [20]
COCCOC(=O)N1C(=O)[C@@]2(c3cc(C#CC4=CCCCC4)ccc31)[C@H](C(=O)N1CCCCCCC1)[C@H]1C(=O)O[C@H](c3ccccc3)[C@H](c3ccccc3)N1[C@@H]2c1ccc(O)cc1,0.278,-4.39 (inactive),-1.7 (inactive),-0.815 (inactive),0.234 (inactive),0.0947,0.329,0.681,0.595,1.3,1.63 (inactive),0.93,-0.43 (inactive),-1.2 (inactive),-1.27 (inactive),-1.96 (inactive),2.44,0.67 (inactive),0.257 (inactive),0.871
[N-]=[N+]=NCc1ccccc1C[C@@]1(C(=O)N2CCCCC2)N=C(c2ccc(OCCCO)cc2)O[C@@H]1c1ccccc1,0.462,-4.99 (inactive),0.914 (inactive),-0.552 (inactive),0.886 (inactive),0.325,0.159,-0.0373,0.601,-0.762,-0.184 (inactive),0.0323,25.2 (active),14.3 (active),2.13 (inactive),2.51 (inactive),0.893,-2.02 (inactive),-0.495 (inactive),-1.49
COCCOC(=O)N1C(=O)[C@@]2(c3cc(C#CC4=CCCCC4)ccc31)[C@H](c1ccc(OCCO)cc1)N1[C@H](c3ccccc3)[C@H](c3ccccc3)OC(=O)[C@H]1[C@@H]2C(=O)NC[C@H](O)c1ccccc1,0.552,-2.18 (inactive),0.698 (inactive),0.354 (inactive),-0.224 (inactive),0.785,0.801,0.818,0.51,1.85,-0.149 (inactive),1.43,2.35 (inactive),1.31 (inactive),-0.352 (inactive),0.482 (inactive),0.245,1.36 (inactive),0.849 (inactive),1.44
COc1ccc(-c2nc(-c3ccccc3)c3c(c2C)CO[Si]3(C(C)C)C(C)C)cn1,0.0934,-0.483 (inactive),0.338 (inactive),-0.607 (inactive),0.315 (inactive),0.188,-0.0494,0.14,-0.129,0.848,-1.41 (inactive),0.0816,0.574 (inactive),-0.0994 (inactive),-0.566 (inactive),-0.278 (inactive),-0.0095,-0.783 (inactive),0.386 (inactive),-1.54
